The list is not random: actives were taken first. Their share in the collection is about 2.6%.
PABP FP inh: PABP-poly(A) binding inhibition. P11940. PABP-poly(A) RNA binding, fluorescence polarization. calls only at 35 µM. actives 1% (n = 290,000);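 also: calls also rest on retests at 20 µM and on dose response follow-up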
eIF4H inh: inhibitors of RNA binding by human eIF4H; actives 0.94% (n = 290,000); inhibition, % at 35 µM; eIF4H fluorescence polarization binding assay; AID 2012; Q15056;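 also: calls also rest on retests at 20 µM and on dose response follow-up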
ABCB6 inh MLPCN: inhibitors of human ABC transporter ABCB6. K562-ABCB6 porphyrin accumulation, flow cytometry, 1 h; stronger effect = lower value. fluorescence ratio to DMSO, % at 10 µM. actives 0.19% (n = 360,000);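 active = fluorescence ratio to DMSO below 75%, the collection mean minus 3 SD; inconclusive = too few cells collected in the well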;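 also: signal is porphyrin accumulated inside mitochondria; lower ratio means ABCB6 inhibition with less porphyrin fluorescence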
AI-2 QS mod: Vibrio harveyi AI-2 quorum sensing modulation; Vibrio harveyi JMH597 AI-2 luminescence/OD600 ratio, 9 h; stronger effect = lower value; strain lacks LuxN and CqsS sensors; 0 = neutral-control median; activity change, % at 7.5 µM; actives 0.4% (n = 300,000); AID 2094; in the data active = activity change below about -75%, passing the limit was not always enough; inconclusive = no clear call, values can overlap the other calls;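 also: luminescence divided by OD600 gain over 9 h not by final OD600 alone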
PABP1 MLLE inh: blocks PAM2 peptide binding to the PABP1 MLLE domain; P11940; GST-MLLE / FITC-PAM2 fluorescence polarization; inhibition, % at 20 µM; actives 0.36% (n = 360,000); AID 588489; in the data active = inhibition above about 35%, passing the limit was not always enough
PHOSPHO1 block: inhibitors of human PHOSPHO1 phosphatase. recombinant PHOSPHO1, absorbance phosphatase assay. inhibition, % at 13.3 µM. actives 1.1% (n = 290,000); in the data active = inhibition above about 60%
A number is an active result; . = inactive; ? = inconclusive; / = no result shown; + = active, no number. Unless noted, no rule for the calls is given here.

SMILES	PABP FP inh	eIF4H inh	ABCB6 inh MLPCN	AI-2 QS mod	PABP1 MLLE inh	PHOSPHO1 block
CC(=O)C1=CCC(c2ccc(C)cc2)N(S(=O)(=O)c2ccc(Cl)cc2)C1 (centres undefined)	/	/	.	/	.	/
Cc1cccc(NC(=O)COC(=O)CCCC2=NS(=O)(=O)c3ccccc3N2)c1	/	/	.	.	.	.
CCOC(=O)CNC(=O)CSc1nnc(SCC(=O)NCC(=O)OCC)s1	.	.	.	.	.	.
O=C(O)c1ccccc1CSc1nc2ccccc2o1	.	.	.	.	.	75
O=C(NC(=S)NNC(=O)c1cnccn1)c1ccc(F)cc1	?	.	.	-89	.	.
CC(=O)Nc1ccc(C(=O)N2CCCCC2c2cc(C(=O)N3CCOCC3)no2)cc1 (centres undefined)	/	/	.	/	.	/
O=C(NC(=S)NNS(=O)(=O)c1ccc(Cl)cc1)c1cccnc1	.	.	.	.	40	.
O=C(NNC(=S)NC(=O)c1cccnc1)c1ccc(F)cc1	.	.	.	-84	.	85
CCc1nc2ccc(C(=O)NCCCn3ccnc3)cn2c1N(C)Cc1nccs1	/	/	.	/	.	/
COC(=O)N1C(=O)[C@](c2ccc(OC)cc2)(C(C)C)N1C(=O)OC	.	.	.	.	.	.
CCOC(=O)C1(C)CCCN(C(=O)c2cccc3ccccc23)C1 (centres undefined)	/	/	.	/	.	/
COC(=O)C(C#N)(CCC(=O)c1ccccc1)CCC(=O)c1ccccc1	/	/	.	/	.	/
CCCCn1nnnc1C(c1ccccc1)N1CCN(c2ccccn2)CC1 (centres undefined)	/	/	.	/	/	/
Cc1ccc(C2Nc3cccc4cccc(c34)N2)s1	+	.	.	.	.	.
CCCc1nc2c([nH]1)c(=O)n(C)c(=O)n2C	.	.	.	.	.	.
CCc1ccc(-n2c(SCC(=O)c3ccc4c(c3)NC(=O)CO4)nc3ccccc3c2=O)cc1	.	.	.	.	.	60
CN(C)CCN(C)C1CN(Cc2ccccc2)S(=O)(=O)C1 (centres undefined)	/	/	.	/	.	/
COc1ccc2nc3cc(Cl)ccc3c(C#N)c2c1	.	.	.	.	54	.
Cc1cc(C(=O)NC(=S)Nc2cccc(NC(=O)C(C)C)c2)ccc1[N+](=O)[O-]	.	.	.	.	38	.
CC1=NN(c2ccc(C(=O)O)c(N)c2)C(=O)C1	.	98	.	.	.	63
COc1cccc(C(=O)Nc2nnc(C3CCCO3)s2)c1 (centres undefined)	.	.	.	-78	.	.
CN(C)/C=C1\C(=O)N(c2ccc(Cl)c(Cl)c2)CS1(=O)=O	.	.	.	.	.	.
Cn1nnc(NC(=S)NC(=O)/C=C/c2ccco2)n1	+	88	.	.	.	.
Cc1ccc(C(O)c2ncc(-c3ccc4ccccc4c3)[nH]2)cc1F (centres undefined)	/	/	.	/	.	/
CCOc1ccccc1NC(=O)NNS(=O)(=O)c1cc(C)ccc1C	.	.	.	.	.	.
SMILES	PABP FP inh	eIF4H inh	ABCB6 inh MLPCN	AI-2 QS mod	PABP1 MLLE inh	PHOSPHO1 block
Cc1noc(C)c1-c1csc(N2CCC(C(N)=O)CC2)n1	/	/	.	/	39.8	/
c1ccc(CN2CCN(C3=Nc4cccc5cccc3c45)CC2)cc1	.	94	.	.	.	.
CC(C)n1c(=S)[nH]c2ccccc21	.	.	.	.	.	84
COc1ccc(Nc2ccc(N3C(=O)CC(C)C3=O)cc2[N+](=O)[O-])cn1 (centres undefined)	+	.	.	.	40	.
COc1ccc(-c2[nH]ncc2CN(C)CCc2c(C)n[nH]c2C)c(F)c1	.	.	.	.	.	67
COc1cccc(C(=O)C2CCCN(Cc3cccc(-n4cccn4)c3)C2)c1 (centres undefined)	.	.	.	.	.	.
C/C(=C\C(=O)c1ccc(Cl)cc1)NCc1ccc2c(c1)OCO2	.	.	.	.	.	85
c1ccc(-c2nnc(SCc3nc4ccccc4[nH]3)n2Cc2ccco2)cc1	.	.	.	.	.	96
O=c1[nH]c(=O)n([C@H]2C[C@H](O)[C@@H](CO)O2)cc1C(F)(F)F	.	.	.	-108	.	.
COc1ccc(NC(=S)N2CCC3CC2c2c(Cl)cccc23)c(OC)c1 (centres undefined)	/	/	.	/	.	/
Cc1ccc(NC(=O)CC2SC3=NCCN3C2=O)cc1 (centres undefined)	.	.	.	.	44	.
CCCCC[C@H](C)N1C[C@@H](COCc2ccccc2)Oc2cc(N3CCC[C@H]3C(N)=O)ccc2S1(=O)=O	/	/	.	/	/	/
O=C(NC1CCN(Cc2ccccc2)CC1)c1[nH]c(C(F)(F)F)nc1-c1ccccc1	/	/	.	/	.	/
CCC(=O)Nc1ccc(C(=O)OCc2ccc(Cl)c(Cl)c2)cc1	.	.	.	.	.	.
N=C(N)SCP(=O)(c1ccccc1)c1ccccc1	.	.	.	.	37.9	.
CC(Nc1nc2ncn(Cc3ccccc3)c2c(=O)[nH]1)C(=O)O (centres undefined)	.	.	/	.	.	.
Cc1cccc(S(=O)(=O)NC(=O)C2(C)CCN2C(=O)Cc2cccs2)c1 (centres undefined)	/	/	.	/	.	/
COC(=O)CCC/C=C1/SCC(NC(=O)c2ccccc2)C1O (centres undefined)	.	.	.	.	.	.
COCCCn1c(-c2ccc(Cl)cc2)n[nH]c1=S	.	.	.	.	.	98
COc1ccc(NC(=O)CNc2cccc(C#N)c2)cc1Cl	.	.	.	-79.9	.	.
CC(C)[C@@H]1Cc2[nH][nH]c(=O)c2[C@H](c2ccc(F)cc2)O1	/	/	.	/	/	/
O=C(NCc1ccc(F)cc1)OC1CC2CC1[C@H]1CCCCN1C2=O (some centres undefined)	/	/	.	/	/	/
N#Cc1ccc(NC(=O)Nc2ccc(Cl)cc2)cc1	.	.	.	-147.3	.	.
CN(C)C1=C(Cl)C(=O)N(c2ccc(Cl)c(Cl)c2)C1=O	+	.	.	.	.	.
CN(Cc1ccc2c(c1)CCCN2C)C(=O)[C@H]1O[C@@H](n2ccc(=O)[nH]c2=O)[C@H](O)[C@@H]1O	/	/	.	/	47.1	/
Cc1ccc(NC(=O)CC2SC(=O)N(c3ccccc3)C2=O)cc1 (centres undefined)	.	.	.	.	45	.
OC(c1ccc(F)c(F)c1)c1nc(-c2cccc(F)c2)cs1 (centres undefined)	/	/	.	/	.	/
Cc1cccc(C)c1N1C(=O)[C@@H]2C(c3ccccc3Cl)=NO[C@@H]2C1=O	.	.	.	.	.	.

Compound activity deposited in PubChem by several laboratories.
